Test [1] has as its target Lysosomal acid glucosylceramidase (Homo sapiens) (UniProt P04062). The test can be described thus: Glucocerebrosidase-p2 (AID 348; in the data active = potency below about 10 µM; also: potency is read from the fitted curve at half-maximal effect). Conditions: purified GBA, blue fluorogenic substrate, 40 min. Put shortly:
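Compounds titrated from 0.6 nM upwards against 0.2 nM enzyme in pH 5.9 citric acid/KH2PO4, taurocholate, tween-20; blue fluorogenic substrate 80 uM, 40 min room temperature, stopped and read Ex 365/Em 440 for AC50.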

A short description of test [2]: AP1 Signaling Pathway (AID 357; active = well fitted curve in either direction with a large enough effect, not every such curve was filed as active;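 also: ME-180 reporter cells stimulated with EGF at its EC50 level; % is scaled to controls: 0 for no effect and ±100 for the full control effect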). Conditions: ME-180 AP-1-bla reporter, EGF-induced, beta-lactamase ratio, 5 h; at 7.69 µM (top of the series) unless noted. Put shortly:
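Titration-series screen for positive or negative modulators of EC50 EGF-induced signaling in ME-180 cells carrying an AP-1-driven beta-lactamase reporter. After 5 hours at 37 degrees Celsius, CCF4 460nm/530nm emission ratio gave %Activity; AC50 values derived.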

Test [3] addresses Cytochrome P450 1A2 (Homo sapiens) (UniProt P05177). The test can be described thus: p450-cyp1a2 (AID 410; calls by dose curve; also: potency is read from the fitted curve at half-maximal effect). The method, boiled down: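 Inhibition was calculated relative to 57 uM furafylline (full inhibition). The reaction used human CYP1A2 at 20nM with Luciferin-ME at its Km, 100uM, driven by an NADPH-regenerating system for 60 min at room temperature.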
Test [4] is described as follows: Stat Signaling Pathway (AID 446; active = well fitted curve in either direction with a large enough effect, not every such curve was filed as active;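 also: ME-180 cervical cancer cells given 40 pM IL-6 alongside compound; SIE-controlled beta-lactamase reporter measured as 460/530 nm FRET emission ratio; % is scaled to controls: 0 for no effect and ±100 for the full control effect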). Conditions: ME-180 SIE beta-lactamase reporter, IL-6 stimulated, 5 h; at 7.69 µM (top of the series) unless noted. Put shortly:
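Screening format detects activators and inhibitors alike: ME-180 SIE-bla cells stimulated at 40 pM IL-6 for 5 hrs with compound, then dual-emission beta-lactamase read at 405 nm excitation.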

Test [5] has as its target Glucocorticoid receptor (Homo sapiens) (UniProt P04150). The test can be described thus: GR-GFP Redistribution (AID 450;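 active = compounds whose dose series gives a full or clear partial fitted curve of increased nuclear translocation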; also: potency is read from the fitted curve at half-maximal effect). Particulars: U2OS GR-GFP nuclear translocation, laser cytometry, 2 h.
Test [6] has the same target. The test can be described thus: GR-EFC Redistribution (AID 451; calls by dose curve; also: potency is read from the fitted curve at half-maximal effect). Conditions: CHO-K1 GR-EFC translocation, beta-gal luminescence, 2 h. Put shortly:
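Translocation of GR-ED fusion to nuclear EA restores b-gal, read by luminescence after 1 h room-temperature detection. Engineered CHO-K1 biosensor cells, 1,000/well, exposed 2 h at 37 C to titrations up to 46 uM final.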

Test [7] deals with Mitogen-activated protein kinase 10 (Mus musculus) (UniProt Q61831). The test can be described thus: JNK3 AlphaScreen Assay (AID 530; active = well fitted curve in either direction with a large enough effect, not every such curve was filed as active;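 also: kinase came from lysate of stimulated human HepG2 cells; signal reports phosphorylation of biotinylated GST-cJun 1-79 at Ser73 with 10 µM ATP; % is scaled to controls: 0 for no effect and ±100 for the full control effect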). The method, boiled down: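 Room-temperature AlphaScreen kinase assay; pre-activated HepG2 lysate as JNK3 source, biotin-GST-cJun(1-79) substrate, 10 uM ATP, compound 15 min preincubation.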
For orientation: In Alpha technology, singlet oxygen from a donor bead excites a nearby acceptor bead.

The target of test [8] is 3',5'-cyclic-AMP phosphodiesterase 4B (Homo sapiens) (UniProt Q07343). The test is described as follows: qHTS Assay for Inhibitors of PDE-IV (AID 607; active = well fitted activation curve with a large enough effect in the main read-out, with a control signal flat, not every such curve was filed as active; also: % of control where 0% means no effect). Put shortly:
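The readout is membrane depolarisation from a cAMP-sensing CNG channel, detected with a potential dye at ex 535/em 590. Cells were HEK293-derived (endogenous PDE-IV) at 1000 cells/well, titrated up to 22.9 uM final.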

Test [9] can be described thus: Confirmation and Secondary Assay for Modulators of Hemoglobin Beta Chain Splicing at IVS2 654 locus (AID 910).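 Also: HeLa cells stably carrying EGFP split by mutant beta-globin IVS2-654 intron; per-well total GFP intensity by laser scanning cytometry after 2-day treatment; % of control where 0% means no effect.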 Put shortly: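 Readout: per-well total peak green fluorescence (488 nm ex, 500–520 nm em) from objects 5–250 µm, reflecting correct splicing of an EGFP-654 reporter. Compounds were applied for 2 days at 37 °C to overnight-plated HeLa EGFP-654 cells; controls were DMSO and 500 nM IVS2-654 PNA.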

The nature of test [10]: Confirmation and Secondary Assay for Modulators of Hemoglobin Beta Chain Splicing at IVS2 705 locus (AID 930).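 Also: HeLa cells stably expressing the EGFP-705 splicing reporter; GFP fluorescence per well restored by corrected splicing of the IVS2-705 intron in EGFP; % of control where 0% means no effect.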 Put shortly:
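Per-well GFP, captured at 1 x 8 µm resolution with 488 nm excitation, served as the read-out for HeLa EGFP-705 cells incubated 2 days with test compound versus DMSO.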

The nature of test [11]: qHTS Assay for Lipid Storage Modulators (AID 1519; calls by dose curve). Particulars: Drosophila S3 cells, BODIPY lipid droplet/cell ratio, laser cytometry, cells loaded with oleic acid; for activity change, negative = inhibition: at 57.5 µM (top of the series). Put shortly:
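Cells seeded at 5,000 per well were treated with compounds over a concentration series and loaded with oleic acid (400 uM, as added). Lipid droplet fluorescence (488 nm excitation, 500-530 nm channel) was read by laser-scanning cytometry and normalized to 20 uM Triacsin C.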
On the technique in general: qHTS replaces the single test concentration by a dilution series.

For test [12], the target named is Ubiquitin carboxyl-terminal hydrolase 1 (Homo sapiens) (UniProt O94782). The test can be described thus: Inhibitors of USP1/UAF1: Pilot qHTS (AID 504865).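 Also: rhodamine fluorescence freed from ubiquitin-rhodamine substrate followed over time; top concentration of the series differs between compounds; % is scaled to controls: 0 for no effect and ±100 for the full control effect; nearly all actives have a fitted effect of over 35% in size.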 The method, boiled down:
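USP1/UAF1 complex (1nM) preincubated with compound 15 min at room temperature, then Ub-Rho substrate (150nM final) added. Fluorescence read kinetically at 480/540 nm, 6 reads every 60 seconds. Buffer: 50mM HEPES pH 7.8, 0.5mM EDTA, 0.1 mg/ml BSA, 1mM TCEP, 0.01% Tween-20.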

Test [13] is described as follows: Confirmatory qHTS for small molecule stabilizers of the endoplasmic reticulum resident proteome: Secreted ER Calcium Modulated Protein (SERCaMP) assay (AID 1508628). Also: potency is read from the fitted curve at half-maximal effect; nearly all actives have a fitted effect of over 40% in size. The method, boiled down:
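We seeded SH-SY5Y-GLuc-SERCaMP cells, added compounds (three concentrations in the primary run, eleven up to 76.6 uM in confirmation), incubated 16 h, depleted ER calcium with thapsigargin, and read luciferase 4 h later.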

Test [14] in a line: Cell Viability qHTS for small molecule stabilizers of the endoplasmic reticulum resident proteome (AID 1508629).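 Also: human SH-SY5Y neuroblastoma cells carrying the GLuc-SERCaMP reporter; compound exposure about 46 h in total before the viability read; % is scaled to controls: 0 for no effect and ±100 for the full control effect.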 Conditions: cell viability counter-screen, 100 nM thapsigargin for final 4 h.
Test [15] can be described thus: NFAT Signaling Pathway (AID 444; active = well fitted curve in either direction with a large enough effect, not every such curve was filed as active). Conditions: Jurkat NFAT-bla M1, carbachol, beta-lactamase ratio, 5 h; at 7.69 µM (top of the series) unless noted. The method, boiled down: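 Read-out: CCF4 FRET ratio (460 nm/530 nm) after 1 h RT dye loading, used for %activity and AC50 from titration series. Cells: Jurkat NFAT-β-lactamase/M1 line, treated with compound plus 1 uM carbachol for 5 h, 37 °C.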

For test [16], the target named is Cytochrome P450 3A4 (Homo sapiens) (UniProt P08684). The test can be described thus: qHTS Assay for Activators of Cytochrome P450 3A4 (AID 885). Also: nearly all actives have a fitted effect of over 65% in size. The method, boiled down: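 Steps: enzyme/substrate mix dispensed; compound added, 10 min RT; NADPH regeneration solution added, 60 min RT; luciferin detection buffer stops reaction; 20 min later luminescence measured.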
Chain of Cytochrome P450 3A4 (Homo sapiens) (P08684 whole entry, looked up): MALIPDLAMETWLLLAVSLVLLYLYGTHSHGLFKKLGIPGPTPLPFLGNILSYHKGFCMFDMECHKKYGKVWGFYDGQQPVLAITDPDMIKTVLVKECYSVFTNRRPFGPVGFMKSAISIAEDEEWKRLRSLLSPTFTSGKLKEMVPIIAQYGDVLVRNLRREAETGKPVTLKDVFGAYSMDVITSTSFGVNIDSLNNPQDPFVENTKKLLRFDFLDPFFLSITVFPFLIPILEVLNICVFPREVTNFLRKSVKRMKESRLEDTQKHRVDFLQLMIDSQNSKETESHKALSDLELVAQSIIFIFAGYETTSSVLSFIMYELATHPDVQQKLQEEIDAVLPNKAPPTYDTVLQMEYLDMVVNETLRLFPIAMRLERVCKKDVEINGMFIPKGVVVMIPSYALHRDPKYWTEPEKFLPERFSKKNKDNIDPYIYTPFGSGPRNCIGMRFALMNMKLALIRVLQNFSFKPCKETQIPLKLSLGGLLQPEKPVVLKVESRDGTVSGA

Test [17] concerns the target Dual specificity protein kinase CLK4 (Homo sapiens) (UniProt Q9HAZ1). The test can be described thus: qHTS Assay for Inhibitors of CDC-like Kinase 4 (Kinase-Glo Assay) (AID 1770). Also: nearly all actives have a fitted effect of over 65% in size. Also: potency is read from the fitted curve at half-maximal effect. The method, boiled down:
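Recombinant human Clk4 (25 nM) phosphorylated RS repeat peptide (100 uM) with 1 uM ATP in Tris pH 7.5/MgCl2/EGTA/DTT/Triton buffer for 4.5 h at room temperature. Residual ATP was quantified by Kinase-Glo luciferase luminescence.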

For test [18] the target is unchanged. The test is described as follows: qHTS Assay for Inhibitors of CDC-like Kinase 4 (ADP-Glo Assay) (AID 1771). Also: nearly all actives have a fitted effect of over 70% in size. Also: potency is read from the fitted curve at half-maximal effect. The method, boiled down:
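Kinase reaction: Clk4 at 25 nM, RS repeat peptide substrate at 100 uM, ATP at 1 uM, 1 hr, room temperature. Product ADP detected as luciferase signal via ADP-Glo.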

Test [19] shares this target. The test can be described thus: qHTS Assay for Inhibitors of CDC-like Kinase 4 (ADP-FP Assay) (AID 1795). Also: nearly all actives have a fitted effect of over 60% in size. Also: potency is read from the fitted curve at half-maximal effect. Put shortly:
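Recombinant human Clk4 (6.25 nM) phosphorylated RS repeat peptide (100 uM) with 1 uM ATP in Tris pH 7.5/MgCl2/EGTA/DTT/Triton buffer for one hour. ADP was quantified by Transcreener competitive fluorescence polarization against an ADP calibration curve.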

Test [20] in a line: Counterscreen qHTS for small molecule stabilizers of the endoplasmic reticulum resident proteome: GLuc-NoTag assay (AID 1508627).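 Also: SH-SY5Y cells given compound then 100 nM thapsigargin to empty ER calcium; 0% = thapsigargin alone and -100% = DMSO vehicle control.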 The method, boiled down: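 Luminescence of Gaussia luciferase secreted into the medium (coelenterazine, 0.07x final, unlysed cells) was the read-out. Human SH-SY5Y neuroblastoma cells constitutively secreting untagged GLuc received compound for 19 h, then 100 nM thapsigargin for 4 h.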
Background: The purpose of a counterscreen is to sort out artefacts and off-target activity.

The target in test [21] is Cytochrome P450 2C19 (Homo sapiens) (UniProt P33261). The test is described as follows: qHTS Assay for Inhibitors and Substrates of Cytochrome P450 2C19 (AID 899). Also: potency is read from the fitted curve at half-maximal effect; nearly all actives have a fitted effect of over 60% in size. The method, boiled down: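 5nM enzyme + 10uM Luciferin-H EGE (=KM), 50mM KPO4; cpd pin-transferred, 10 min 37C; NADPH regen, 60 min 37C; stopped w/ luciferin detection reagent, 20 min; luminescence. Normalized to 57uM ketoconazole (AC100).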
Chain of Cytochrome P450 2C19 (Homo sapiens) (P33261 whole entry, looked up): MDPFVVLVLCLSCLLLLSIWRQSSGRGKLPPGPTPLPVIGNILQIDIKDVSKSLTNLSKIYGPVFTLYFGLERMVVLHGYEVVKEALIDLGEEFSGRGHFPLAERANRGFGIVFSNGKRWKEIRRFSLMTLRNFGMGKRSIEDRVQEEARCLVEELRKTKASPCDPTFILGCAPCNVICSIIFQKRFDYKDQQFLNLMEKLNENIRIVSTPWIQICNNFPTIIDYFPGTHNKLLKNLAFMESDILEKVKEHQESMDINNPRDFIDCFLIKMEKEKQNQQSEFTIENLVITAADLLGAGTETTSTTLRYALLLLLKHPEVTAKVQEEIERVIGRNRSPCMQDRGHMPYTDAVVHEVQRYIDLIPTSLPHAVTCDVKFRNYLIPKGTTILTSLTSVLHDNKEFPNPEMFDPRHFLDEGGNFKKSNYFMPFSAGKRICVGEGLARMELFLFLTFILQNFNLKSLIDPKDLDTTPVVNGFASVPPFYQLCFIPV

The target of test [22] is Cytochrome P450 3A4 (Homo sapiens) (UniProt P08684). The test is described as follows: qHTS Assay for Inhibitors and Substrates of Cytochrome P450 3A4 (AID 884). Also: potency is read from the fitted curve at half-maximal effect; nearly all actives have a fitted effect of over 50% in size. Put shortly: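 20 nM human CYP3A4 with 25 uM Luciferin-PPXE (at KM) in 200 mM KPO4, preincubated 10 min with compound; NADPH regeneration started a 60 min RT reaction. Luciferin detected by luminescence, normalized to 57 uM ketoconazole as full inhibition.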

The mark [23] stands for this setting: measured here: cell count channel max response.
The mark [24] stands for this setting: measured here: lipid channel max response.

Inconclusive results are not listed. Activity calls are given as the source filed them. Unless noted, calls follow the shape of the dose curve; as a rule, active = well fitted curve in the direction sought with a large enough effect; inconclusive = small, poorly fitted or top-dose-only effect, or another doubt; inactive = no such curve, though single readings can be large; an effect the other way counts as inactive or inconclusive.

Chain of Lysosomal acid glucosylceramidase (Homo sapiens) (P04062 whole entry, looked up): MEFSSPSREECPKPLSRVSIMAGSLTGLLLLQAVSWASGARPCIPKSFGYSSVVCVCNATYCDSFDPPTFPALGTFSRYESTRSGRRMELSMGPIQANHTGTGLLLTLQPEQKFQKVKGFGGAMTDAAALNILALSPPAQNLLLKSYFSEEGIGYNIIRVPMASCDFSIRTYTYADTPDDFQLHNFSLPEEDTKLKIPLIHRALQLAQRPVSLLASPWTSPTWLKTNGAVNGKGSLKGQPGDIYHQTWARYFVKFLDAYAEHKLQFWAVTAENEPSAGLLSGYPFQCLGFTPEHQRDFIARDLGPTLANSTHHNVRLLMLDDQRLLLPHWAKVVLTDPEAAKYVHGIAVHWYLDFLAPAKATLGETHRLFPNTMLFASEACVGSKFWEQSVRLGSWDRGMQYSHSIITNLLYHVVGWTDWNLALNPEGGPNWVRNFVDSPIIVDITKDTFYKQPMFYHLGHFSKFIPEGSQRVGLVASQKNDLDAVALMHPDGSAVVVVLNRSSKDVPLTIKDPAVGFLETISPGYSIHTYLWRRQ
Chain of Glucocorticoid receptor (Homo sapiens) (P04150 whole entry, looked up): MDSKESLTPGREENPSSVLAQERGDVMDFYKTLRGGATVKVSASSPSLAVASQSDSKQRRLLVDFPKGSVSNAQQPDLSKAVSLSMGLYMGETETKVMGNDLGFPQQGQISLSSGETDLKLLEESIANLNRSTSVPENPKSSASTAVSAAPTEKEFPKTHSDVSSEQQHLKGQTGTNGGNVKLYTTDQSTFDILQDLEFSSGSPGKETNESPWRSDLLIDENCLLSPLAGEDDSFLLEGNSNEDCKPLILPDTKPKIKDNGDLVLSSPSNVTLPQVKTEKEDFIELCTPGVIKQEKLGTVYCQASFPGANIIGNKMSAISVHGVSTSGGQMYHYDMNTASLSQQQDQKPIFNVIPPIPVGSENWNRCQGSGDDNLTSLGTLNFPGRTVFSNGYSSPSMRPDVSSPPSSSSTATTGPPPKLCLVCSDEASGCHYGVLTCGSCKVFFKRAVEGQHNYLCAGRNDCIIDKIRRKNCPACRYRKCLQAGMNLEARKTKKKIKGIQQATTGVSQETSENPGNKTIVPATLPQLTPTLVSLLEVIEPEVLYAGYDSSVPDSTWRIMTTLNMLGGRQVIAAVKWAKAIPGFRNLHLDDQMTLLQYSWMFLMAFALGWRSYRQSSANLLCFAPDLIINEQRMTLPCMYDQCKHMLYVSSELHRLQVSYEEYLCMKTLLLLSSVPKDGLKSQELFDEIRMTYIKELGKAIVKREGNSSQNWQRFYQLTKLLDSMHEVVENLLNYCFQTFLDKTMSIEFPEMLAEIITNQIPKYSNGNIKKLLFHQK
Chain of Ubiquitin carboxyl-terminal hydrolase 1 (Homo sapiens) (O94782 whole entry, looked up): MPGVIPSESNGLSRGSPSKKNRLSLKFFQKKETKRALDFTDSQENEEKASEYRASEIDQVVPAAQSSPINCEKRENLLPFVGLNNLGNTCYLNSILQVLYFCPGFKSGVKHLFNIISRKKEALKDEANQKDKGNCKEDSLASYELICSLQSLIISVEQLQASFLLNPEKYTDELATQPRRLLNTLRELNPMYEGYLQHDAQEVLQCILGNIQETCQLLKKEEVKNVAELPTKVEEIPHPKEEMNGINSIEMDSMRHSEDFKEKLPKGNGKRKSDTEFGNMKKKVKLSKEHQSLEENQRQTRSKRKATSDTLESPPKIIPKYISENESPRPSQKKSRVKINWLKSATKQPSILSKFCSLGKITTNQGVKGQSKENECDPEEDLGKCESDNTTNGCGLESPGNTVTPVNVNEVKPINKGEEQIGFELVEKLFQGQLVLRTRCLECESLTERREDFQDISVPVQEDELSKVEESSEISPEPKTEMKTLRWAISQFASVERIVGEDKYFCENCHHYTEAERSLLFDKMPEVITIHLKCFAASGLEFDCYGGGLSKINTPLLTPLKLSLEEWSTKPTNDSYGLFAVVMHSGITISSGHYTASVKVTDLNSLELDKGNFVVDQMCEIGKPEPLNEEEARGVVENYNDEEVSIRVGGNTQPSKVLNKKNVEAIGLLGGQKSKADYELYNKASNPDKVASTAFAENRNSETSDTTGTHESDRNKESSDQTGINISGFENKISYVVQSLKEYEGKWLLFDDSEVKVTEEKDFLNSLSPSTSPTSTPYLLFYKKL
Chain of Cytochrome P450 1A2 (Homo sapiens) (P05177 whole entry, looked up): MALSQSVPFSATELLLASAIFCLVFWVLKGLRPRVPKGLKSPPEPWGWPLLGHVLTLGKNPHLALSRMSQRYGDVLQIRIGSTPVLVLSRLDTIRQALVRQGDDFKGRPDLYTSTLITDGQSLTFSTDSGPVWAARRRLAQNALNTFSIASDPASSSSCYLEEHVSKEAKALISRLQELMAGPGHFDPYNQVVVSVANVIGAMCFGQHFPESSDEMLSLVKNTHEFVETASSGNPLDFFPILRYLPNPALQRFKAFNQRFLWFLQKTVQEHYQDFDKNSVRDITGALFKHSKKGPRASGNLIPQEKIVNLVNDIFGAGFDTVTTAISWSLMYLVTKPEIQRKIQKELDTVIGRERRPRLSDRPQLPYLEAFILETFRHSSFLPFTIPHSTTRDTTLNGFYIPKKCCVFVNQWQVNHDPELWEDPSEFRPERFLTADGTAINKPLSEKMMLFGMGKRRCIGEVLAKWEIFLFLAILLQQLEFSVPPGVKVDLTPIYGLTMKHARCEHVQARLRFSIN
Chain of Dual specificity protein kinase CLK4 (Homo sapiens) (Q9HAZ1 whole entry, looked up): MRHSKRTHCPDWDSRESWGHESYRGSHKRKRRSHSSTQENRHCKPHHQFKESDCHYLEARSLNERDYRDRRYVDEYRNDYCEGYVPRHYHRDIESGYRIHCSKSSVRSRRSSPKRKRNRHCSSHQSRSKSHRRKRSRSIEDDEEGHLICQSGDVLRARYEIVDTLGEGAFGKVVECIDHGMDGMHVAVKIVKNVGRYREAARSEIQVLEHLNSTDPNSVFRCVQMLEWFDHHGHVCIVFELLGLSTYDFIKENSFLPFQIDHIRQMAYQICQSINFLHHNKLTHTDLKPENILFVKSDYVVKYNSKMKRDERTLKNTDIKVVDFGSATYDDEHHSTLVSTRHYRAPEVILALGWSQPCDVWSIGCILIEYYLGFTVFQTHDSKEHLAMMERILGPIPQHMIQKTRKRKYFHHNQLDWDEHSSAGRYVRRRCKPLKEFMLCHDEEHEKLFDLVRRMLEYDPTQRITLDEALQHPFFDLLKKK
Chain of 3',5'-cyclic-AMP phosphodiesterase 4B (Homo sapiens) (Q07343 whole entry, looked up): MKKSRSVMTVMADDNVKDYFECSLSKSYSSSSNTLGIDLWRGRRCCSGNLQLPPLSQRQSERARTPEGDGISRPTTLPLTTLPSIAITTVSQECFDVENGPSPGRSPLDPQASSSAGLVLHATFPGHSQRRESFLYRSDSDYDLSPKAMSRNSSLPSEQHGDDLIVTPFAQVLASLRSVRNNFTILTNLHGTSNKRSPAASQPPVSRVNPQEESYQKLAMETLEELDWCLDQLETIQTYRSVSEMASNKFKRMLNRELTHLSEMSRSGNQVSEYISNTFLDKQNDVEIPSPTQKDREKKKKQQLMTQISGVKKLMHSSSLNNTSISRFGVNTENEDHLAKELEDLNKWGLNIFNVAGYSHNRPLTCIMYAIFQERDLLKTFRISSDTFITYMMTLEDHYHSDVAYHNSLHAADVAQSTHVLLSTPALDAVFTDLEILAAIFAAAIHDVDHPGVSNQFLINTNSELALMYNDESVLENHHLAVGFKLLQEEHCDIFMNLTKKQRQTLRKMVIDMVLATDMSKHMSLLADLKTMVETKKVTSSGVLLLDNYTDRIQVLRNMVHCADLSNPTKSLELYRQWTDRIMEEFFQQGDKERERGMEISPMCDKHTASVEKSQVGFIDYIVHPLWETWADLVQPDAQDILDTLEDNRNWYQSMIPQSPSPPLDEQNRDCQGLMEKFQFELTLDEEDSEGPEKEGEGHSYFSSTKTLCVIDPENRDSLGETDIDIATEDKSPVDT

As to `FC(F)(F)c1ccccc1-c1nc(N2CCNCC2)c2ccccc2n1`, the Potency in test [1] is > 11.4 µM (inactive); in test [3] it was 10 µM (active); in [5] it was > 46 µM (inactive); in test [6] it was > 46 µM (inactive); in test [13] it was 20 µM (active). The activity change, negative = inhibition in test [2] is 6.77% (inactive); in test [11], 7.02% (inactive). Further, the activity, negative = inhibition in test [4] is 11.2% (inactive). Further, the result in test [7], in [9] and in test [10] was inactive. Moreover, the Potency entry in [8] and in test [12] was “inactive” in each case. The max response in test [11] (setting [23]) is 13.7%; in test [11] (setting [24]) it was 21.9%.

For `O=C(CCCN1C(=O)c2cccc3cccc(c23)C1=O)N1CCN(Cc2ccc3c(c2)OCO3)CC1`, the Potency in test [13] was 27.3 µM (active). Moreover, the max response in test [14] was -13.9% (inactive).

In the case of `O=c1c(CCc2ccccc2)nc2cnc(N3CCNCC3)nc2n1C1CC1`, the Potency is > 11.4 µM (inactive) in test [1], > 9.22 µM (inactive) in test [5] and > 46 µM (inactive) in test [6]. Also, the activity change, negative = inhibition is -9.21% (inactive) in [2], -7.73% (inactive) in test [15] and 2.72% (inactive) in [11]. The activity, negative = inhibition in [4] is -12.8% (inactive). Further, in [7], the outcome was inactive. Besides, the Potency result in test [16], in test [17], in [18], in [19], in test [12] and in test [20] was “inactive” throughout. The max response in [11] (setting [23]) is 16.7%; in [11] (setting [24]) it was 18.1%.

As to `CN(C)c1ncc2ncc(=O)n(CCc3ccccc3)c2n1`, the Potency in test [1] was > 11.4 µM (inactive); in test [3], 0.794 µM (active); in test [5] it was > 9.22 µM (inactive); in test [6] it was > 46 µM (inactive); in test [21], 2 µM (active); in test [17], 6.31 µM (active). The Potency in test [18] is 6.31 µM (active); in [19] it was 5.01 µM (active); in test [13] it was 39.8 µM (active). Also, in test [2], the activity change, negative = inhibition was -21.4% (inactive). For the same compound, in test [4], the activity, negative = inhibition was -10.8% (inactive). In test [7], the compound was classed as inactive. In addition, the Potency entry in test [12] was “inactive”.

On to `CN1CCN(c2ncnc3ccc(-c4ccccc4Cl)cc23)CC1`, for which the Potency in [1] is > 11.4 µM (inactive); in test [3] it was 1.58 µM (active); in test [5] it was > 46 µM (inactive); in test [6] it was > 46 µM (inactive); in [22] it was 5.01 µM (active); in test [21], 3.98 µM (active). Moreover, in test [18], the Potency is 28.2 µM (active). The activity change, negative = inhibition in test [15] was -23.1% (inactive); in [11] it was -1.72% (inactive). Further, in test [7], the compound was classed as inactive. Moreover, the Potency result in test [16], in [12] and in test [20] was “inactive” each time. Besides, the max response in [11] (setting [23]) was 10.9%; in [11] (setting [24]) it was -1.45%.

With `COCCn1c(=O)c(CCc2ccccc2)nc2cnc(OC)nc21`, the Potency in test [1] was > 11.4 µM (inactive); in [3], 10 µM (active); in test [5], > 9.22 µM (inactive); in test [6] it was > 46 µM (inactive); in test [21], 0.794 µM (active). Moreover, the activity change, negative = inhibition in [2] was -6.75% (inactive); in [15], -10.3% (inactive). Also, the activity, negative = inhibition in test [4] was -4.28% (inactive). Also, the result in test [7] was inactive. For the same compound, the Potency result in test [16] and in test [20] was “inactive” in each case.

These data come from PubChem BioAssay (NCATS).
